# Experimental data published in PubChem BioAssay AID1851 (National Center for Advancing Translational Sciences (NCATS), 2009).
# Values joined by “and” are separate entries in the source; they are usually repeats but may differ in a detail not shown here. Equal entries are not always repeated. The whole screen tested about 16,000 compounds, of which about 4,000 (25%) were called active. Roughly 26% stayed inconclusive and do not appear here. Not all results are given here. Values without a mark were called inactive. Calls follow the shape of the dose curve; as a rule, active = well fitted curve in the direction sought with a large enough effect; inconclusive = small, poorly fitted or top-dose-only effect, or effect the other way; inactive = no such curve, though single readings can be large or run the other way.
# Target: Cytochrome P450 2C9 (Homo sapiens) (UniProt P11712)
# Assay: Cytochrome panel assay with activity outcomes
# Conditions: recombinant CYP, pro-luciferin dealkylation, luminescence, p450-cyp2c9; series mostly up to 57.1 µM
# % is scaled to controls: 0 for no effect and ±100 for the full control effect.
# Sequence of Cytochrome P450 2C9 (Homo sapiens) (P11712 whole entry, looked up): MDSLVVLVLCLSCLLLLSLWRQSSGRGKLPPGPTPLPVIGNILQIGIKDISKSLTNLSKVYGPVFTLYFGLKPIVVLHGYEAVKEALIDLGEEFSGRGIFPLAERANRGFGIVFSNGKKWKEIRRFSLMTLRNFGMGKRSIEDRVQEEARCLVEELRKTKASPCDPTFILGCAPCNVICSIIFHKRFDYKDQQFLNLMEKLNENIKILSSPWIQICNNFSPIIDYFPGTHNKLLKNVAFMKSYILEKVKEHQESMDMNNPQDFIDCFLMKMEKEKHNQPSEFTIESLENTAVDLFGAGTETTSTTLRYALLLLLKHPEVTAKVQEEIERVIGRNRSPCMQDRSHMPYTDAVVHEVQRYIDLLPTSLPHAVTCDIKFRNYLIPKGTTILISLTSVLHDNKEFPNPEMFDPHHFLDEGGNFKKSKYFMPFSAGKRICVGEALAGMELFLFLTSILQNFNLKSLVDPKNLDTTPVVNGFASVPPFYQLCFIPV
SMILES,AC50,"activity, negative = inhibition"
CCOC(=O)Cc1csc(NC(=O)c2sc3nc4ccc(CC)cc4cc3c2N)n1,0.447 µM (active),–
CN(C)c1ncc2nc(-c3ccc(F)cc3)c(=O)n(CCC#N)c2n1,inactive,–
C[C@@H]1/C=C\CC(=O)OC[C@H](C)C(=O)N2CCC[C@@H]2C(=O)OC1,–,-11.7% [at 11.4 µM]
CCn1c(COc2ccccc2)nnc1SCC(=O)c1cccc([N+](=O)[O-])c1,22.4 µM (active),–
CCNc1ncc2nc(-c3ccc(F)cc3)c(=O)n(-c3ccc(OC)cc3)c2n1,inactive,–
CC1(C)CC(=O)C2=C(C1)N(Cc1ccccc1)C(=O)C2(O)C(F)(F)F (stereo unspecified),inactive,–
O=c1c2cnn(-c3ccccc3)c2nnn1/N=C/c1cccnc1,inactive,–
CCN1CCCC1CNC(=O)C(=O)Nc1ccc(OC)cc1 (stereo unspecified),inactive,–
COc1cccc(OC)c1/C(O)=C(\C#N)c1nc2ccccc2[nH]1,11.2 µM (active),–
Cc1ccc(NC(=O)NNC(=O)Cn2nc(-c3ccccc3)c(-c3ccccc3)c(C#N)c2=O)cc1,3.16 µM (active),–
CC(C)NC(=O)N1CC2(CCN(C(=O)c3ccco3)CC2)C1,inactive,–
NC(=O)C1(N2CCCCC2)CCN(C(=O)c2cccn3c(=O)c4cc(Cl)ccc4nc23)CC1,3.98 µM (active),–
COC(=O)N1CCC2(CC1)CN(C(=O)Nc1ccccc1)C2,inactive,–
Cc1cc(C)c(S(=O)(=O)N2CCN(c3ccc([N+](=O)[O-])c(NCC4CCCO4)c3)CC2)c(C)c1 (stereo unspecified),2 µM (active),–
Cc1ccc(S(=O)(=O)N[C@H]2COC(=O)CC=C[C@@H](C)[C@H]3C=C[C@H](O)[C@@H](COC(=O)CC=C[C@H]2C)O3)cc1,–,-13.5% [at 11.4 µM] and 14.3% [at 11.4 µM]
Nc1nc(SCc2ccccc2Cl)cc(C(=O)O)n1,–,0.0938% [at 11.4 µM]
O=c1c(-c2ccccc2)c(O)c2cccc3c2n1CCC3,inactive,–
COC(=O)c1ccc(Oc2cc(C)nc(-n3nc(C)cc3C)n2)cc1,25.1 µM (active),–
NCCC(=O)O,inactive,–
CCN=C(Nc1cccc(F)c1)SC1CC(=O)N(c2ccc(OC)cc2)C1=O (stereo unspecified),6.31 µM (active),–
CCCS(=O)(=O)N1CCCC(C(=O)NCCCOC(C)C)C1 (stereo unspecified),inactive,–
N=C(N)SCCc1ccc(CCSC(=N)N)cc1,inactive,–
Cc1cc(C)c(C)c(S(=O)(=O)ON2C(=O)c3ccccc3C2=O)c1C,inactive,–
Cc1ccc(N(Cc2ccccc2)Cc2ccccc2)cc1,–,-16.6% [at 11.4 µM]

SMILES,AC50,"activity, negative = inhibition"
CC1=NN(C(=O)c2ccncc2)C(=O)[C@@H]1N=Nc1ccc2ccccc2c1,–,-11.2% [at 11.4 µM]
C[C@@H](C(=O)Nc1ccc2ccccc2c1)[C@H]1C[C@]1(C)[C@H](NS(=O)(=O)c1ccc2ccccc2c1)c1ccccc1,inactive,–
N#Cc1ccc(CN2CC3(CCN(C(=O)c4cc(C(F)(F)F)cc(C(F)(F)F)c4)CC3)C2)cc1,inactive,–
Cc1cnc(CNc2ccnc(-c3ccccc3Cl)n2)cn1,–,7.84% [at 2.29 µM]
COc1ccccc1-c1ccc2ncnc(NCc3cccnc3)c2c1,–,-19.3% [at 2.29 µM]
Cc1onc(-c2ccccc2Cl)c1C(=O)Nc1nnc(Cc2ccc(Cl)cc2)s1,1.26 µM (active),–
CC(=O)OCC1=C(C(=O)O)N2C(=O)[C@@H](NC(=O)CSc3ccncc3)[C@@H]2SC1,inactive,–
O=S(=O)(c1cnccc1N1CCN(/N=C/c2ccccc2)CC1)N1CCCCC1,17.8 µM (active),–
CNc1nc(-c2cccc(NS(C)(=O)=O)c2)nc2ccccc12,–,27.5% [at 2.29 µM]
O=[N+]([O-])c1ccc2nc(-c3ccccc3)n(OCc3ccc(Cl)cc3)c2c1,4.47 µM (active),–
CN(C)Cc1ccccc1-c1nccc(Nc2ccc(F)cc2)n1,–,6.01% [at 2.29 µM]
O=C(CN1CCN(c2ccc(Cl)cc2)CC1)Nc1ccc(F)c(F)c1,3.55 µM (active),–
CCN(CC)C(=O)CSc1nc2ccc(NC(=O)CSc3nnc(COc4ccccc4C)n3C)cc2s1,1.58 µM (active),–
Cn1c(=O)c(-c2cc(F)cc(F)c2)nc2cnc(N3CCOCC3)nc21,inactive,–
CCC(=O)N(Cc1ccco1)c1nc(-c2ccccc2)cs1,2.51 µM (active),–
CCOc1ccc(-n2c(C)nc3cc(C(=O)NCc4ccco4)ccc32)cc1,17.8 µM (active),–
COc1ccc(NC(=O)N2CCC3(CC2)CCN(C(=O)c2csnn2)CC3)cc1,inactive,–
O=C(O)c1[nH]c2c([N+](=O)[O-])cc([N+](=O)[O-])cc2c1C(=O)O,3.16 µM (active),–
CCOc1ccc(Cl)cc1CNCCNCCO,inactive,–
Cc1ccc(-n2c3c(c(=O)[nH]c2=O)C(NS(=O)(=O)c2ccc(C)cc2)(C(F)(F)F)C(=O)N3)cc1 (stereo unspecified),inactive,–
Cc1cc(Cl)ccc1OCC(=O)NCc1ccncc1,0.794 µM (active),–
c1ccc(CN2CCC3(CCCc4ccccc43)CC2)cc1,inactive,–
O=C(C=C1SCCS1)/C=C/c1ccco1,inactive,–
Cc1sc2ccccc2[n+]1CCC(=O)O,–,9.02% [at 11.4 µM]

SMILES,AC50,"activity, negative = inhibition"
O=C(O)CCNc1ccccc1C(=O)O,–,14.2% [at 11.4 µM]
Cc1ccccc1Oc1ncnc2oc(-c3ccccc3)cc12,3.98 µM (active),–
CCOC(=O)CNC(=O)c1cccnc1,inactive,–
COC(=O)N1CCC2(CC1)CN(c1ccncc1)C2,inactive,–
CCCn1nnnc1NC(=O)COc1ccc(Cl)cc1C,10 µM (active),–
CSc1ccc(CNc2ccccc2)cc1,12.6 µM (active),–
Cc1ccc(S(=O)(=O)n2ccc(-c3cccc(OCc4c(F)cccc4Cl)c3)n2)cc1,1.58 µM (active),–
O[C@@H](COc1cccc2ccccc12)CN1CCOCC1,–,5.45% [at 11.4 µM]
CS(=O)(=O)N1CCN(c2ccc(C(=O)NC3C4CC5CC(C4)CC3C5)cc2[N+](=O)[O-])CC1 (stereo unspecified),12.6 µM (active),–
O=C(O)c1ccccc1C(=O)Nc1cc2c(cc1Br)-c1ccccc1C2=O,–,-5.92% [at 11.4 µM]
Cn1c(=O)c2[nH]c(-c3ccccc3)nc2n(C)c1=O,inactive,–
C#CCSc1nnc(-c2sc3ccccc3c2Cl)o1,inactive,–
O=C(N/N=C/c1ccc(Cl)cc1Cl)c1cccc(F)c1,15.8 µM (active),–
COc1cc(NC(=S)Nc2ccc(S(=O)(=O)N3CCOCC3)cc2)cc(OC)c1OC,15.8 µM (active),–
CCCNc1[nH]c(=O)n(C)c(=O)c1N=O,inactive,–
O=C(c1ccc(Cl)cc1)N1CCCC(c2ccccc2)=N1,10 µM (active),–
c1ccc(-c2cccc(N3CC[C@@]4(CCCNC4)C3)c2)cc1,inactive,–
Cc1ccccc1NC(=O)C(C)c1cccc(C(=O)c2ccccc2)c1 (stereo unspecified),3.16 µM (active),–
CC(C)(C)c1nc(SCC(=O)Nc2ccc(N3CCOCC3)cc2)c2ccccc2n1,7.94 µM (active),–
CCCCSCc1nc2nc(Cl)c(Cl)nc2[nH]1,0.501 µM (active),–
O=C(NC1CCCCC1)C(c1cccs1)N(C(=O)C(F)(F)F)c1ccccc1 (stereo unspecified),1.58 µM (active),–
CCCN[C@@H](C)C(=O)Nc1ccccc1C,inactive,–
CS(=O)(=O)Nc1cccc(-c2nc(Nc3ccc(F)cc3)c3ccccc3n2)c1,–,-24.2% [at 2.29 µM]
O=C(COc1ccc2ccccc2c1)NNC(=O)Cc1cccc2ccccc12,inactive,–

SMILES,AC50,"activity, negative = inhibition"
CS(=O)(=O)N1CCC[C@@]2(CCN(c3ncccn3)C2)C1,inactive,–
CCc1cccc(CC)c1NC(=O)CN(CC(=O)O)CC(=O)O,–,29.9% [at 25.6 µM]
CCCCCOC(=O)c1c(N)n(CCOC)c2nc3ccccc3nc12,5.01 µM (active),–
COc1cnc(SCc2ccc(Cl)cc2)nc1Cl,22.4 µM (active),–
CCCN(CCC)C(=S)NC(=O)c1ccc(Cl)cc1Cl,3.55 µM (active),–
Cn1cccc1C(=O)N1CCC2(CCN(Cc3ccncc3)CC2)CC1,10 µM (active),–
COCOc1ccc(Br)cc1C(=O)[C@H]1O[C@H]1c1cccc(OC)c1,–,8.38% [at 11.4 µM]
COCCn1c(=S)[nH]c2cc(C(=O)NC(C)C)ccc2c1=O,inactive,–
O=C1C(=O)c2ccccc2C(O)=C1C1CCC(c2ccc(Cl)cc2)CC1 (stereo unspecified),2 µM (active),–
CC(C)NC[C@@H](O)COc1ccc(COCCOC(C)C)cc1,inactive,–
CC1CCN(CCc2nc3cc(NC(=O)NC4CCCCC4)ccc3n2C)CC1,inactive,–
O=S1(=O)C=C(Oc2ccc3ccccc3c2)c2ccccc21,3.98 µM (active),–
CC(=O)N1CCC2(CC1)CN(C(=O)Nc1cccc(C#N)c1)C2,inactive,–
COc1ccc(C2C(C#N)=C(N)N(Nc3ccccc3)C3=C2C(=O)CC(C)(C)C3)cc1C (stereo unspecified),1.58 µM (active),–
CCc1c(O)nc2sc3ccccc3n2c1=O,3.16 µM (active),–
COc1ccc(N2C(N)=NC(N)=NC2(C)C)cc1,inactive,–
COc1ccc(-c2nc3cnc(N4CCNCC4)nc3n(C)c2=O)cc1,inactive,–
O=C1C(SCCO)=C(SCCO)C(=O)c2ccccc21,5.01 µM (active),–
CCCNC(=O)OC[C@@H]1O[C@H](CCO/N=C(\C)CCN2CCc3nc(CC)c(CC)cc3C2)C=C[C@@H]1Oc1ccc(OC)cc1,–,-21.2% [at 11.4 µM]
Cc1ccc(C)c(-n2c(CNC(=O)c3ccco3)nnc2SCC(=O)N2CCc3ccccc32)c1,inactive,–
Cn1c(=O)c2c(nc(C(=N)SCC(=O)O)n2C)n(C)c1=O,–,-13.3% [at 11.4 µM]
CN(C)c1ccc(-c2cc(NCc3ccccc3)ncn2)cc1,–,-5.31% [at 2.29 µM]
CCCCN1CCCC[C@H]1C(=O)Nc1c(C)cccc1C,–,18.9% [at 25.6 µM]
Cn1c(=O)c2[nH]c(CCCCc3nc4c([nH]3)c(=O)n(C)c(=S)n4C)nc2n(C)c1=S,–,-2.51% [at 11.4 µM]
